Experimental findings from PubChem BioAssay (NCI) are described below.

About 83,000 compounds went through this panel and 20% of them were active in at least one assay; those are over-represented in the sample as a whole.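 Growth was measured after 48 h exposure to one concentration of compound in 96-well plates. Values under 10 count as active.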 A number with no mark means an inactive call. Calls of active or inactive are those of the source.

The test system of one test is DU-145 prostate. Kind of test: NCI-60 one-dose screen, 48 h (100 = growth as untreated, 0 = no growth, -100 = all killed). As to conditions: 10 µM.
Take `CS(=O)(=O)c1nccc(-c2c(-c3cccc(OCCN4CCOCC4)c3)nc3sccn23)n1`: the growth was 91.9%. For the compound `C=CCSC(CC)(CC)C(=O)NC`, the growth was 120%. The same measure, in the same setting: for `CCn1c(SC/C(=N/O)c2ccccc2)nnc1-c1ccccc1` the value was 107%; for `CCN(CC)CCOc1ccc2c(c1O)C(=O)c1ccccc1C2=O`, 95.4%. Regarding `CS(=O)(=O)c1nccc(-c2c(-c3cccc(O)c3)nc3sccn23)n1`, the growth is 90.9%. For the compound `CC(=O)[C@H]1CC[C@]2(C)[C@@H]1CC[C@@H]1[C@@]3(C)CC(CCC#N)(CCC#N)C(=O)C(C)(C)[C@@H]3CC[C@]12C`, the growth was 108%. Still for that read-out and setting: for `COc1cc(-c2nn(-c3cccc(NC(=O)CN4CCOCC4)c3)cc2-c2cccnc2)ccc1Cl` the value was 82.3%. Take `CNS(=O)(=O)Oc1ccc(-c2sc3cc(OS(=O)(=O)NC)ccc3c2C(=O)c2ccc(OCCN3CCCCC3)cc2)cc1`: the growth was 98.2%. As for `Clc1ccc(/C=C2\CCCC3C2=Nc2ccccc2NC3c2ccc(Cl)cc2)cc1` (configuration not stated), the growth is 89.2%. `CCOS(=O)(=O)c1c(C(C)C)cc(C(C)C)cc1C(C)C`: the growth was 103%.

With `COc1cc(/C=C/c2cc(/C=C/c3ccc(O)c(OC)c3)n(C(=O)Nc3ccccc3Cl)n2)ccc1O`, the growth was 1.28% (active).

The next test relates to K-562 leukemia. Described as above. As to conditions: 10 µM.
Turning to `CCN1CCN(CCC(=O)Nc2cccc(-n3cc(-c4ccncc4)c(-c4ccc(Cl)c(OC)c4)n3)c2)CC1`, the growth is -34% (active). On the same count and under the same terms, for `O=C1/C=C/[C@@H](O)[C@@H]2C[C@@H](O)C[C@H]2/C=C/CCC[C@H](C(F)(F)F)O1` the value was 20.7%.

Take `CC[C@@H](C(=O)[C@@H](C)[C@@H](O)[C@H](C)[C@@H]1O[C@@H]([C@@H](CC)C(=O)N(CC)CC)CC[C@@H]1C)C1O[C@]2(C=CC(=O)[C@]3(CC[C@@](C)([C@H]4CC[C@](O)(CC)[C@H](C)O4)O3)O2)[C@H](C)C[C@@H]1C` (some centres not stated): the growth is 19.3%. With `COc1ccc(-c2cc(-c3ccc(Cl)cc3)nc(SCCCCCCC(=O)NO)n2)cc1OC`, the growth is 36.1%. On the same count and under the same terms, the figure for `N#CCc1csc(Cc2ccccc2)n1` is 103%; for `CC(C)(C)OC(=O)CN1CCc2c(sc3ncnc(N/N=C/c4ccccc4Br)c23)C1` it is 16.6%; for `CC(CN(C)C)Oc1ccccc1NC1=C(Cl)C(=O)C(Nc2ccccc2OC(C)CN(C)C)=C(Cl)C1=O` (configuration not stated) it is -11.2% (active). Same read-out and setting: the figure for `Nc1ccn(Cc2nnc(CCC(=O)c3nc4ccccc4[nH]3)o2)c(=O)n1` is 79.8%; for `CC(C)(C)OC(=O)CN1CCc2c(sc3ncnc(N/N=C/c4cccc5ccccc45)c23)C1` it is 6.22% (active).

As for `CCOC(=O)c1cc(C(=O)c2ccc(Cl)cc2)n2ccc(-c3cc[n+](CC(=O)c4ccc(OC)cc4)cc3)cc12`, the growth was -52.9% (active). Turning to `NS(=O)(=O)Oc1ccc(NC(=O)C2CCCCCC2)cc1`, the growth was 96.1%. As to `NNC(=O)Oc1c(Cl)cc(Cl)cc1[N+](=O)[O-]`, the growth is 102%.

Regarding `O=C1c2ccccc2C(=O)c2c1ccc(C(Br)Br)c2[N+](=O)[O-]`, the growth was -7.68% (active). For the compound `COc1ccc(NC(=O)C2CC3C=CC2C3)c([N+](=O)[O-])c1` (configuration not stated), the growth was 88.9%. Regarding `CC[C@@H](C(=O)[C@H](C)[C@H](O)[C@@H](C)[C@H]1O[C@H]([C@@H](CC)C(=O)N(CC)CC)CC[C@H]1C)C1O[C@]2(C=C[C@@H](O)[C@]3(CC[C@@](C)([C@H]4CC[C@](O)(CC)[C@H](C)O4)O3)O2)[C@H](C)C[C@@H]1C` (some centres not stated), the growth is 16.2%. Turning to `COc1cc(-c2nn(-c3cccc(NC(=O)NCCNC(=O)c4cccc(C(F)(F)F)c4)c3)cc2-c2ccncc2)ccc1Cl`, the growth is 8.57% (active). As to `O=C(O)c1cc([N+](=O)[O-])ccc1Oc1ccccc1`, the growth is 116%. `CCOC(=O)c1cc(C(=O)c2cc(OC)c(OC)c(OC)c2)n2nc(C)ccc12`: the growth was 9.56% (active).

For the compound `CC[C@@H](C(=O)[C@@H](C)[C@@H](O)[C@H](C)[C@@H]1O[C@@H]([C@@H](CC)C(=O)O)CC[C@@H]1C)C1O[C@]2(C=CC(=O)[C@]3(CC[C@@](C)([C@H]4CC[C@](O)(CC)[C@H](C)O4)O3)O2)[C@H](C)C[C@@H]1C` (some centres not stated), the growth is 13.8%.

On to `Cc1ccc(S(=O)(=O)N(C)CCCCCC(=O)O)cc1`, for which the growth was 104%.

In the case of `COc1ccc(C2=Cn3c(CCC(=O)c4nc5ccccc5[nH]4)nnc3SC2)cc1`, the growth was 3.14% (active).
